KDM5B inh – inhibitors of human KDM5B histone demethylase; AID 1347165; actives 2.6% (n = 220,000); Potency, µM (top dose mostly 57.7 µM), most hits filed as inhibitors; KDM5B demethylase, FDH-coupled NADH fluorescence (FDH is formaldehyde dehydrogenase); active = well fitted inhibition curve with a large enough effect; note: 0% is about no effect; nearly all actives have a fitted effect of over 70% in size
Target sequence (Q9UGL1 whole entry, looked up): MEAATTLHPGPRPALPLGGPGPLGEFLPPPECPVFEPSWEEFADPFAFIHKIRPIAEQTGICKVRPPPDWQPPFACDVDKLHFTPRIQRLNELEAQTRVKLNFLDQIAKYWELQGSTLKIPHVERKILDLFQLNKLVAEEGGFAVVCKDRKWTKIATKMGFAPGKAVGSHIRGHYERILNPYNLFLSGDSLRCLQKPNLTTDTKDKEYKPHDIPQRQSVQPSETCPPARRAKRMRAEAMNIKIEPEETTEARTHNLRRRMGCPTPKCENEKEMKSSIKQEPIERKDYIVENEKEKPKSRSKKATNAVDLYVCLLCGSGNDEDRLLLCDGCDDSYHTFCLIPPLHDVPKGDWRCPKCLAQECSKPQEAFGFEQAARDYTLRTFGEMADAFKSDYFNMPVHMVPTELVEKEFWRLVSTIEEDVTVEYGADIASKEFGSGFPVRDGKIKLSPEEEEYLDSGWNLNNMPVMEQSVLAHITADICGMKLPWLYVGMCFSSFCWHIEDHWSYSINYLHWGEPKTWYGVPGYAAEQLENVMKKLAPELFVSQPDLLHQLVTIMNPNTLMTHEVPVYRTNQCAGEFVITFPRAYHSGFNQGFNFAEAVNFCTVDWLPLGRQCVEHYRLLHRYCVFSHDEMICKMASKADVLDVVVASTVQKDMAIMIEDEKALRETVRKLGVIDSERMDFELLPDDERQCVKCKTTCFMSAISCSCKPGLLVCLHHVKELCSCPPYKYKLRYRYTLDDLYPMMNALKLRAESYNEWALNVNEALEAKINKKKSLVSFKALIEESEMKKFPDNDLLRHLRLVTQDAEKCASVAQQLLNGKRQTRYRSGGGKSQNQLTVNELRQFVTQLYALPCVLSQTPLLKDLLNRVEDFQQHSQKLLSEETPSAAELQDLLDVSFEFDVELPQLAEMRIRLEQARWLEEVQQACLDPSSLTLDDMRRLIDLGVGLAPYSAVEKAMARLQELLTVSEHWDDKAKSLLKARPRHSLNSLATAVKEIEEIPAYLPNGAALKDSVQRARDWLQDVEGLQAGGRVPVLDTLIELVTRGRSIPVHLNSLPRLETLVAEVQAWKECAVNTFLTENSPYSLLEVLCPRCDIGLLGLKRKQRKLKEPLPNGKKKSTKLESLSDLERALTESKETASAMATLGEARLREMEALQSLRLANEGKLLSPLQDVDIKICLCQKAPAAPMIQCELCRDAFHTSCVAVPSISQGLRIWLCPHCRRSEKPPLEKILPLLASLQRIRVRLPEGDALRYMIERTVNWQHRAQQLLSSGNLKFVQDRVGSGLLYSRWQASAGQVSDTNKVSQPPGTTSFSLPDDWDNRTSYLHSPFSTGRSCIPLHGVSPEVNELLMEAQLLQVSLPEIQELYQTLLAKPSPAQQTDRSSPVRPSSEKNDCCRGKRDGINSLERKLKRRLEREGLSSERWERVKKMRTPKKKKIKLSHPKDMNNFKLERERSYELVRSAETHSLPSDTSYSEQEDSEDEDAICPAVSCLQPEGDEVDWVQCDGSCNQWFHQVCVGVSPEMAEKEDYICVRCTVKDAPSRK
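KDM5BΔAP (200 nM final) in 50 mM HEPES pH 7.5, 0.01% Tween-20 was preincubated 10 min at RT with compound over a concentration range. Substrate mix (H3K4me3 12.5 µM, α-KG 25 µM, Fe²⁺, ascorbate, NAD⁺, FDH) was added, and NADH fluorescence change over 30 min gave dose-response curves.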
An asterisk follows results filed as active; i = inactive; ! = not confirmed by another sample. Many of the other results were omitted from the sample, so hits are more common in it than they were. Potency is the fitted concentration of half-maximal effect.

SMILES | KDM5B inh
CC1=C(C(=O)OC(C)(C)C)C(c2ccccc2)N2C(CC(=O)N3CCCC3)=CSC2=N1 (centres undefined) | i
CCCCCOc1ccc(C(C2C(=O)CC(c3ccccc3)CC2=O)C2C(=O)CC(c3ccccc3)CC2=O)cc1 (centres undefined) | i
COc1ccc(NC(=O)c2cc3c(N4CCSCC4)nc(C)cn3n2)cc1 | 14µM*
COc1ncc(-c2cc(C(=O)NCc3c(C)cc(C)[nH]c3=O)c3c(c2)N(C(C)C)CCO3)cn1 | i
Cc1cc(C2CCCN2S(=O)(=O)c2cc(C)c(C)cc2C)on1 (centres undefined) | i
Cc1ccc(C(=O)N2CCCC3(C2)C(=NC2CCCC2)NC(=O)N3c2cccnc2)cc1 (centres undefined) | i
Cc1ccc(S(=O)(=O)N2CCCC(CNC(=O)c3cccs3)C2)cc1 (centres undefined) | i
COCCN1C(=O)c2ccccc2C(C(=O)NCc2ccc(F)cc2)C12CCCCC2 (centres undefined) | i
O=C1Cc2cc(S(=O)(=O)N3CCN(C(=O)Nc4ccc(F)cc4)CC3)ccc2N1 | i
Cc1cccc(OCC(=O)Nc2nc(-c3ccc(S(=O)(=O)N4CCOCC4)cc3)cs2)c1C | i
CN(C)CC(=O)Nc1ccc2n(c1=O)C[C@H]1C[C@@H]2CN(C(=O)c2ccc(-c3ccccc3)cc2)C1 | i
CC(=O)Nc1cccc(-c2n[nH]c3c2CC(=O)N(Cc2ccccc2)C3)c1 | i
CN(Cc1ccccc1C(F)(F)F)C(=O)Nc1ccc(Cl)cc1 | i
CCc1ccc(C(N)CC(=O)OC)cc1 (centres undefined) | i
O=C(/C=C/c1ccc(O)cc1)c1ccc(-c2ccccc2)cc1 | i
COc1ccc(-c2noc(-c3nc(-c4ccccn4)no3)n2)cc1 | i
CN(C)C(=O)c1cc2cccnn2n1 | 32µM*
COC(=O)C1=C(C)NC(=O)C1(NC(=O)c1cccc(C)c1)C(F)(F)F (centres undefined) | i
NC(=O)C1CCCN1S(=O)(=O)c1ccc(Br)s1 (centres undefined) | i
Cc1ccc(-c2cc3c(=O)n(CCNC(=O)c4ccc(F)cc4Cl)ccn3n2)cc1C | 32µM*
N#CC1=C(N)N(c2ccccc2)C2=C(C(=O)OC2)C12C(=O)N(Cc1ccccc1)c1ccccc12 (centres undefined) | i
COc1ccc(C)cc1Nc1nc2ccccc2nc1NS(=O)(=O)c1ccc(Cl)cc1 | i
c1cnc2nc(-c3c[nH]c4ccccc34)[nH]c2c1 | 35µM*!
O=C(NCc1ccccc1)NCC1CCCN(Cc2ccccn2)C1 (centres undefined) | i
Cc1ccc2c(n1)N(C)[C@H](CO)CCN(C(=O)Nc1ccccc1)C2 | i
SMILES | KDM5B inh
CN(C)CCNCC1CCCCC1 | i
O=C(O)CCc1cc2n(n1)CCCN(C(=O)c1cc3c([nH]c1=O)CCC3)C2 | 28µM*
COc1ccc(CCC2CCN(C(=O)C3CCN(S(=O)(=O)c4ccc(C)cc4C)CC3)CC2)cc1 | i
O=C(c1cc(-c2ccc(Cl)cc2)on1)N1CCCC1 | i
Cc1ccc(S(=O)(=O)Nc2nc3ccccc3nc2Nc2ccc(C(=O)O)cc2)cc1C | i
Cc1ccc2cc(C(=O)NCc3ccc(N4CCCCCC4)nc3)c(C)nc2c1 | i
CN1C(=O)c2cccn2CC1CNC(=O)c1cccc2nccnc12 (centres undefined) | i
Cc1ccn(CCNC(=O)C2CCC(=O)N(Cc3ccc(Cl)cc3)C2)n1 (centres undefined) | i
O=C1c2cnc(-c3cccnc3)nc2OCCN1Cc1ccccc1 | i
CCOc1cccc(CN2CC(Oc3ccccc3C(=O)NC3CC3)C2)c1 | i
CN(C)CCCNC(=O)CCNc1nc(Cl)nc2nc[nH]c12 | i
CC(Sc1nc(CN2CCOCC2)nc2ccccc12)C(=O)NC1CC1 (centres undefined) | i
COc1ccccc1-c1ccnc(N[C@H]2CO[C@H]3[C@@H]2OC[C@@H]3NC(=O)Nc2cccc(C(F)(F)F)c2)n1 | i
CC1=C[C@@H](CO)[C@H](C(C)C)C[C@H]1Cc1nnc(-c2ccc(N(C)C)cc2)o1 | 32µM*
N#Cc1nc(-c2ccc(S(=O)(=O)N3CCCC3)cc2)oc1NCCCn1ccnc1 | i
Cc1cccc(-c2nc(CSc3n[nH]c(N)n3)no2)c1 | i
OCc1ccc(-c2ccc3nnc(-c4ccccn4)n3n2)cc1 | 32µM*
CC(=O)c1ccc(OCc2cccc3ccccc23)cc1 | i
O=C1C2C3c4ccccc4C(C(=O)O)(c4ccccc43)C2C(=O)N1c1ccccc1C(F)(F)F (centres undefined) | i
COc1ccc([S+](=O)([O-])c2nnn3c2nc(N2CCOCC2)c2ccccc23)cc1 | 79µM*
N#Cc1cc2c(nc1SCC(=O)Nc1cccc(Cl)c1)CCCC2 | i
COc1ncc(-c2cc3c(nc2OC)nc(CCc2ccccc2)n3C)cn1 | i
c1cncc(-c2n[nH]c(C3CCCCN3)n2)c1 (centres undefined) | i
O=C(Nc1cccc(Oc2ccccc2)c1)C1CCCO1 (centres undefined) | i
Cc1[nH]c2ccc(F)cc2c1CC(=O)NC1CCCCC1 | i
SMILES | KDM5B inh
Fc1ccc(CN2CCNc3cnc(-c4ccccc4)cc3C2)cc1F | 35µM*
Cc1ccccc1Nc1cnc2ccc(-n3ccnc3)nn12 | i
O=C(Cc1c[nH]c2ncc(-c3ccncc3)cc12)N1CCOCC1 | i
CCC(=O)N1CCC(C(NC(=O)c2ccccc2)C(=O)NCc2ccccc2)CC1 (centres undefined) | i
CCCc1cc(=O)[nH]c(SCc2nc(-c3ccc(F)cc3)no2)n1 | i
c1ccc(CCNc2nc(-c3c[nH]c4ccccc34)cs2)cc1 | i
O=C(Nc1ccc2c(c1)CCC2)N1CCc2c(nc3cc(-c4ccccc4)[nH]n3c2=O)C1 | 11µM*
Cc1ccc2c(C(=O)NC3CCN(C)CC3)cc(NC(=O)C3CCC3)cc2n1 | 22µM*
O=C(C1CCCN1c1nc2ncccc2o1)N1CCOCC1 (centres undefined) | 28µM*
COc1ccc(C2=C(C)C(N3CCC(C(=O)NC4CCCCC4)CC3)=NS2(=O)=O)cc1 | i
CCc1nc(Nc2ccccn2)sc1C | i
COC(=O)CC1CCNCC1 | i
CCCN(C)C(=O)c1cn2ccnc(-c3ccc(C)cc3)c2n1 | i
CC1CCCN(CC(=O)NC23CC4CC(CC(C4)C2)C3)C1 (centres undefined) | i
CC(CC(=O)Nc1cccc(Br)c1)n1ccnc1 (centres undefined) | i
CCS(=O)(=O)Nc1ccc(N2CCCC(CN3CCCC3)C2)c(C(=O)O)c1 (centres undefined) | i
CN1CCCN(C(=O)CCC[C@@H]2[C@H]3CCCN4CCC[C@@H](CN2Cc2cccnc2)[C@@H]34)CC1 | 22µM*
CC(Cn1cncn1)NC(=O)c1ccc(S(=O)(=O)NCCO)cc1 (centres undefined) | i
Cc1ccc(-c2cc3c(=O)n(CCNC(=O)Cc4c[nH]c5ccccc45)ccn3n2)c(C)c1 | i
O=C(c1cc(-c2cnccc2Cl)c2cccn2n1)N1CCOCC1 | i
COC(=O)CNC(=O)/C=C/c1ccc(C#N)cc1 | i
O=C(COC(=O)c1cc2c(s1)CCCCC2)NC(=O)NC1CCCC1 | i
O=C(NCCc1ccc(Cl)cc1)c1cc(-c2cccc(C(F)(F)F)c2)c2nncn2n1 | 79µM*

From PubChem
